Data taken from PubChem BioAssay (NCATS).
Results filed as inconclusive are left out. Where a call stands in place of a potency, no number is given. Activity calls are given as the source filed them. Calls come from the whole dose curve; as a rule, active = well fitted inhibition curve with a large enough effect; inconclusive = small, poorly fitted or top-dose-only effect; inactive = flat fitted curve, though single readings scatter.

Assay: qHTS of Trypanosoma Brucei Inhibitors: LOPAC Validation (AID 624147)
Settings: purified enzyme assay, luminescence, 45 min; series mostly up to 57.5 µM
Summary of the method: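 TbPYK + substrate in 50 mM TEA pH 7.2, 100 mM KCl, 10 mM MgCl2, 0.05% BSA, 0.01% Tween-20; cpd pinned; ADP 130 uM final; 45 min RT; Kinase-Glo Plus 10 min; luminescence endpoint.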
Potency is the fitted concentration of half-maximal effect.

Compound | Potency
Cc1ccc(O)c(N=Nc2ccccc2)n1 | 19 µM (active)
CN1C2CCC1CC(OC(=O)C(O)c1ccccc1)C2 (configuration not stated) | inactive
CC(=O)SCC[N+](C)(C)C | inactive
COc1cc2nc(N3CCN(C(=O)OCc4ccccc4)C(C(=O)NC(C)(C)C)C3)nc(N)c2cc1OC (configuration not stated) | inactive
CC1(C)CCC=[N+]1[O-] | inactive
CO/S(=N\S(=O)(=O)c1ccc(Cl)cc1)c1ccc([N+](=O)[O-])cc1 (configuration not stated) | inactive
O=P(O)(O)C(Cl)(Cl)P(=O)(O)O | inactive
CCCCCCCCc1ccc(-c2ccc(C(=O)O)cc2)cc1 | inactive
C#CCN1C(C)=C(C(=O)OC)C(c2cccc([N+](=O)[O-])c2)C(C(=O)OCC)=C1C (configuration not stated) | inactive
COc1cc(C(O)CO)ccc1OS(=O)(=O)O (configuration not stated) | inactive
CC(C)Cc1ccc([C@H](C)C(=O)O)cc1 | inactive
Cc1nc2sccn2c(=O)c1CCN1CCC(=C(c2ccccc2)c2ccc(F)cc2)CC1 | inactive
O=c1[nH]c2cc(Cl)c(Cl)cc2[nH]c1=O | inactive
CC1CN(S(=O)(=O)c2cccc3cnccc23)CCN1 (configuration not stated) | inactive
COc1ccc(NC(=O)/C=C/c2ccc(Cl)cc2)cc1 | inactive
C[C@@H](NC(=O)/C(C#N)=C/c1ccc(O)c(O)c1)c1ccccc1 | inactive
CCCN(CC1CC1)c1nc(C)nc(Nc2c(Cl)cc(Cl)cc2Cl)c1Cl | inactive
Cc1cc(NC2CCCCC2)nc(-n2nc(C)cc2C)n1 | inactive
NCCSSCCN | inactive

Compound | Potency
CC(C)(C=O)Cc1cc(C(C)(C)C)c(O)c(C(C)(C)C)c1 | inactive
CCc1c(C(=O)NCCc2ccc(N3CCCCC3)cc2)[nH]c2ccc(Cl)cc12 | inactive
NC(=S)c1ccc[n+]([C@@H]2O[C@@H](COP(=O)([O-])OP(=O)(O)OC[C@H]3O[C@@H](n4cnc5c(N)ncnc54)[C@H](OP(=O)(O)O)[C@@H]3O)C(O)C2O)c1 (some centres not stated) | inactive
CCCn1c(=O)c2[nH]c(-c3ccc(OCC(=O)NCCN)cc3)nc2n(CCC)c1=O | inactive
CN=c1nc(-c2ccccc2)n(-c2ccccc2)s1 | 8.49 µM (active)
CNC(=O)[C@H]1O[C@@H](n2cnc3c(NCc4ccc(N)cc4)ncnc32)[C@H](O)[C@@H]1O | inactive
C=CC(C)=C[C@@]1(C)SC(=O)C(C)=C1O | inactive
Clc1ccc(N2CCN(Cc3cc4ccccn4n3)CC2)cc1 | inactive
N#C/C(=C\c1ccc(O)c(O)c1)C(=O)NCc1ccccc1 | inactive
OC[C@H]1O[C@@H](n2cnc3c(NC4CCCCC4)ncnc32)[C@H](O)[C@@H]1O | inactive
O=C1NC(=O)/C(=C/c2ccc3nccnc3c2)S1 | inactive
NCCCCC(=O)O | inactive
COc1ccccc1N1CCN(CCN(C(=O)c2ccc(I)cc2)c2ccccn2)CC1 | inactive
NCC1OC(O[C@H]2[C@H](O)[C@@H](OC3C(O)C(N)CC(N)C3OC3OC(CO)C(O)C(O)C3N)O[C@@H]2CO)C(N)C(O)C1O (some centres not stated) | inactive
O=C(O)c1cc([N+](=O)[O-])ccc1NCCCc1ccccc1 | inactive
Nc1ncnc2c1ncn2[C@@H]1O[C@H](COP(=O)(O)CP(=O)(O)OP(=O)(O)O)[C@@H](O)[C@H]1O | inactive
NC(=O)C1=CN(C2OC(COP(=O)(O)OP(=O)(O)OC[C@H]3O[C@@H](n4cnc5c(N)ncnc54)[C@H](OP(=O)(O)O)[C@@H]3O)C(O)C2O)C=CC1 (some centres not stated) | inactive
CCCCC#Cc1nc(NC)c2ncn([C@@H]3O[C@H](CO)[C@@H](O)[C@H]3O)c2n1 | inactive
